# Test results: the supplement of paper PMC6555819
# Assays:
# Test in all cases: PBM binding z-score (relative to random genomic background probes); higher = stronger binding; sequences stand for … in GC…GCGATTGACAGCGTAGAATGAAGG
# [1] = test system: RARb homodimer (NR concentration 270 nM)
# Outline: (§1)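 Antibodies against each partner of ligand-free nuclear receptor dimers (one per run) detected binding on custom Agilent 4×180K protein-binding microarrays after 1 h incubation. The double-stranded probes had 34-nt variable regions carrying direct-repeat seeds, single-nucleotide variants, half-site ablations and random human genomic background sequences. Binding z-scores, from regression-normalized fluorescence, use the random background probes as reference.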
# [2] = test system: RARg:RXRa (NR concentration 270 nM, RXRa partner concentration 90 nM)
# Outline: as §1
# [3] = test system: RARg homodimer (NR concentration 270 nM)
# Outline: as §1
# [4] = test system: RXRa DBDmut IVT, anti-RXR (DBD mutation: RXRa K156A/R161A, NR concentration 90 nM)
# Outline: as §1
# [5] = test system: RXRa homodimer (NR concentration 180 nM)
# Outline: as §1
# [6] = test system: THRa:RXRa (NR concentration 90 nM, RXRa partner concentration 90 nM)
# Outline: as §1
# [7] = test system: THRa homodimer (NR concentration 90 nM)
# Outline: as §1
# [8] = test system: VDR homodimer (NR concentration 270 nM)
# Outline: as §1
Sequence,PBM binding z-score [1],PBM binding z-score [2],PBM binding z-score [3],PBM binding z-score [4],PBM binding z-score [5],PBM binding z-score [6],PBM binding z-score [7],PBM binding z-score [8]
GCCGACAGGTGAAACGCAGGTAACTCAGGGTGGC,-0.0352,0.819,0.229,-0.346,0.514,1.35,-0.657,-0.993
TTACCAAGCTGAGCTGAGGTCGTTGATCCAACTC,0.0127,-0.204,-0.865,0.00802,0.266,2.08,1.17,0.915
AGAACGATGGCAATGAGTTGATAGCACGGGTGGC,-1.04,-0.249,0.108,-0.297,0.0313,-0.986,-0.999,-0.0604
ATATGTAGGTTATCCGGTCATTCAGTTTGCGCAT,2.35,2.11,1.83,0.932,1.4,1.67,1.08,1.53
GGAACGAGGGCATTCGCGTTGATAGCATGGCGAT,0.582,0.978,1.21,2.75,0.746,1.08,-0.426,1.79
ATCTCTAGGTAAAAGTTGAGTGAATCCCGAGGAT,0.0614,0.517,0.653,0.044,0.435,0.387,0.0583,-0.06
CCGACTGGGGCAAAGGTGACCATACTCAGTACGA,1.44,1.9,1.13,-0.244,2.04,0.896,-0.0809,-0.471
AGAATGAGGTTAAGATCAGGGAAACAGAATACAT,0.9,2.17,1.52,0.973,2.58,2.67,0.768,0.379
CCTACTGGGCCAGTCAGAGGTCATTGATCATATG,3.65,3.94,2.79,0.705,3.71,2.94,1.03,3.27
CGAACGAGGGCATGAGTTGATTGCAAATGCCGAT,0.769,1.29,1.48,2.73,0.985,1.22,-0.209,1.94
ACAGACAGCTGAGTGAAGGTAACTCAGCTGGACG,-0.758,-0.23,-0.426,-0.997,0.00757,-0.178,-0.586,-0.66
TCTCGAAGGACACGAAGGTCAGAGCTTTCCAGAG,3.75,2.99,3.73,0.817,1.94,2.03,0.331,0.435
TGAATGAGGTTAAAAGATCAGGGAACGTTGCAAA,0.578,2.56,1.18,0.605,2.79,1.83,-0.00624,0.327
TGTCAAAGTTCAAAGGTAACGTCAGTATCCACAC,4.03,6.26,5.87,4.29,6.96,3.51,-0.193,4.08
CCTAGCAGGCCAATCTGGGTCACTCCAGGCTTGA,2.01,0.98,1.01,-0.206,0.548,3.49,0.312,-0.0635
ATCTCTAGGTCAAGTTCAGTGAAAGATCGATAGA,3.89,4.93,5.92,2.98,3.73,3.44,2.16,3.44
TCGACTAGGTTAGTCGGGGCATTCAGCCAACATA,0.379,-0.0311,-0.0411,0.284,-0.049,1.1,-0.279,0.492
ATCTCTAGGTAAAGATAGCTCAGTGAATGCAAAT,-0.409,0.141,0.459,-0.409,-0.19,-0.00233,-0.226,-0.379
ATGTGTAGGTTAAGGGTCATTCAGGTTGGTTCGC,4.06,4.95,3.99,2.14,6.33,3.69,2.32,5.37

Sequence,PBM binding z-score [1],PBM binding z-score [2],PBM binding z-score [3],PBM binding z-score [4],PBM binding z-score [5],PBM binding z-score [6],PBM binding z-score [7],PBM binding z-score [8]
CCAGACAGGTGAGAAGGCAACTCAGCCTCGATTA,0.103,0.0395,0.271,0.0472,0.0532,-0.202,-0.363,0.221
GTACCAAGGTGAATAGGTCGTAGATGAGTAGGCG,1.92,2.94,1.61,-0.478,2.18,1.83,0.42,0.204
CAAACTAGATCAAAGGTCAAAGTCGAGCCAACCA,4.67,6.29,5.66,2.16,7.75,3.51,0.812,2.87
CCTCGGAGGACAGAAGCTCAGAGCTGTCCGCTTT,-0.763,-0.638,-0.103,-0.29,-0.985,-0.606,-1.12,-0.819
TCTGCTAGGTCAGATGGTCAGCTAACGAGCTGCC,2.5,3.25,4.16,0.506,1.84,1.51,-0.192,-0.819
TCTGCTAGGTCAACGATGGTCAACTAATCTGCTA,3.58,4.12,5.25,1.32,2.75,3.24,1.05,0.125
TCTTGTAGATCAACAGGTTAAGAAAGCTGGCCAA,0.358,0.2,-0.172,0.696,0.726,0.203,-0.285,-0.285
TCTATTAGTTGAAGGGCAAGCGACGAGTCCGTTT,1.28,0.558,0.708,1.59,0.725,0.196,0.0509,1.23
TCTTGTAGATCAACCAGGTTAAGAAAGCCTGAGT,0.615,0.0614,-0.146,0.718,0.38,0.777,0.123,0.207
ATATGTAGGTTATCGGGCCATTCAGTTTGCGCAT,1.07,0.874,0.93,0.832,0.911,1.24,0.971,1.34
GATACAGGGACAAGGCCAGAGTACGCGTATTGAT,0.843,0.288,1.06,-0.24,0.00121,0.874,0.292,0.46
GCGACTGGGGCATCAGCAGGTTACAATAACTTAA,0.719,0.817,0.522,-0.00722,0.334,0.895,0.0253,-0.0954
TCTCGGAGGACACGCAGGTCAGAGCTTTCCAGAG,2.81,2.47,3.04,0.783,1.05,2.63,1.06,1.2
GCATATAGGTAATACAAGGTGGAAGTCCGATTGT,-0.533,0.279,0.315,0.235,0.566,2.03,-0.457,-0.109
TCTAGTTGGTCTCGGAGGTCACACACGACGGGTA,4.01,3.75,3.47,1.15,4.16,3.65,2.74,2.48
CCTTACGGGTCACTCACAGGTTATAGCATTTGGA,3.65,5.9,4.5,2.04,4.75,3.07,0.529,1.28
ACTATTAGTTGATTTAGGGCAACCGATACGACGC,0.736,0.306,0.883,1.2,0.356,1.52,0.806,0.367
TCATATAGGTAAATGCTAGGTGCAAGTCCGATCT,-0.219,0.325,0.13,1.51,0.838,0.121,0.135,0.597
CAAACTAGGTCAAGAGGTCCAAGTCCGCTTCCCG,3.2,4.03,4.37,1.42,2.65,2.55,0.871,1.74

Sequence,PBM binding z-score [1],PBM binding z-score [2],PBM binding z-score [3],PBM binding z-score [4],PBM binding z-score [5],PBM binding z-score [6],PBM binding z-score [7],PBM binding z-score [8]
TCTTGTAGATCAACAGGAGGTTACGAAAGATCGA,0.979,1.06,0.394,0.347,1.19,1.5,-0.205,0.0245
CGTCAAAGTTCAAGGGAACGTAACAGAAAGCAGC,3.52,4.97,5.93,4.46,4.17,1.72,-0.254,2.72
CGAACGAGGGCATGAGTTGATATCAAATGCCGAT,0.794,1.37,1.81,2.39,0.883,1.14,-0.157,2.28
ATATGAAGGTTAGCTGGGGTCATTCAGACTAGGC,4.37,4.69,3.82,1.97,6.06,5.24,3.38,5.65
AGTCAAAGTTCAGGACCAGGTAACGTAAAGCACG,3,4.41,4.51,2.84,2.91,3.14,0.673,1.72
TCATAGAGGTAAATGCTAGGTGAAAGTCCGATCT,0.335,0.753,0.235,0.932,0.849,1.94,0.361,-0.248
ACAGACAGGTGATGAAGGAAACTCAGGCTATCAT,0.24,0.168,0.36,-0.0618,0.38,0.154,0.0695,-0.33
ATCTCTAGGTAACAAGTTCACTGAAAGAGAGGAC,2.61,2.27,2.04,1.69,1.87,2.12,1.03,3.99
AGACCAAGGTGATCGTGAGGTCGTTGATACTAAC,1.51,1.99,0.635,0.408,1.37,3.4,2.04,2.56
CCTAGCAGGCCAATCTGGGTCACTCACGGCTTGA,2.23,1.18,1.36,0.336,0.802,3.47,0.637,0.103
TCATATAGGTATAAGGTGAAAGTCGGTGTGGTAA,1.17,0.768,0.521,1.77,1.35,2.68,2.4,0.494
CGTCCAAAGTCATAGGAGGTCAGTGAAGACAGAT,3.55,2.71,2.75,0.438,1.96,4.28,0.808,1.55
ACTATTAGTTGTCTTAGGGCAACCGATACGACGC,0.406,0.149,0.589,0.518,0.061,1.03,0.603,0.0368
GCTTGTAGATCTAGGTTAAGAAAGACTAAGCTAA,-0.325,-0.324,-0.326,-0.252,-0.074,0.276,-0.767,-0.721
CGTCCACGGTCAATGCTAGGTCAGTGAAAGCATT,3.02,3.59,3.1,0.356,0.354,2.12,0.347,-0.19
TGAATGAGTTTAAAGATCAGGGAACGTGGCGTCG,-0.301,0.427,0.222,3.12,0.84,-0.0905,-0.483,2.88
AGAATGAGGCTATACGTAGATCAGGGAAGAAAGT,-0.0625,0.222,0.232,-0.0879,-0.0272,0.084,-0.165,-0.0917
CCTTCCGGGTCACGAGGTTATAGCACGACGAGCG,4.02,6.06,5.4,1.68,7.05,4.22,2.95,2.57
